# Experimental data reported in PubChem BioAssay (NCATS).
# Several values for one entry are separate records, joined by “and”; a condition that tells them apart may be missing. Equal entries are not always repeated. Inconclusive results are not listed. Unmarked numbers belong to inactive results. Activity calls are given as the source filed them. The call rests on the fitted dose curve; in most records, active means well fitted curve in the direction sought with a large enough effect; inconclusive means small, poorly fitted or top-dose-only effect, or another doubt; inactive means no such curve, though single readings can be large or run the other way.
# Test: qHTS Assay for Identifying Gametocytocidal Compounds (AID 743244);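 on max response: actives lower the fluorescent signal which means gametocytes are killed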
# Settings: P. falciparum 3D7 stage III-V gametocytes, alamarBlue, 72 h; max response: stronger effect = lower value
# Summary of the method: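 Fluorescence at Ex 525/Em 598 nm, recorded 24 h after alamarBlue addition, reports residual metabolic activity of 3D7 gametocytes (stages III–V) following 72 h compound exposure at 37 °C, 5% CO2.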
# On the % scale 0 is the no-effect control and ±100 the full control effect; potency means the concentration at half of the fitted maximal effect.
Structure (SMILES),max response,Potency
CCCCCCCCCC(=O)O[C@H]1CC[C@H]2[C@@H]3CCC4=CC(=O)CC[C@@H]4[C@H]3CC[C@]12C,5.38%,–
CCN(CCO)CCn1c(Cc2ccccc2)nc2c1c(=O)n(C)c(=O)n2C,2.54%,–
O=C1CN=C(c2ccccc2)c2cc([N+](=O)[O-])ccc2N1,13.6%,–
CCOc1ccc(NS(=O)(=O)c2ccc(N)cc2)nn1,42.3%,–
CCCCCN(C)CCC(O)(P(=O)(O)O)P(=O)(O)O,17.4% and 7.96%,–
COc1ccc2c(c1)C13CCCC[C@@H]1C(C2)N(C)CC3 (stereo partly drawn),7.6%,–
CC(C)C[C@H]1C(=O)N2CCC[C@H]2[C@]2(O)O[C@](NC(=O)[C@@H]3C=C4c5cccc6[nH]c(Br)c(c56)C[C@H]4N(C)C3)(C(C)C)C(=O)N12,–,22.4 µM (active) and 1.26 µM (active)
C[N+]1(CCF)[C@@H]2CC[C@H]1CC(OC(=O)C(O)(c1ccccc1)c1ccccc1)C2 (stereo partly drawn),7.34%,–
C#C[C@]1(O)CC[C@H]2[C@@H]3CCC4=CC(=O)CC[C@]4(C)[C@H]3CC[C@@]21C,15.4% and 2.46%,–
CCCCCCC(=O)CCCCCC/C=C/C[C@@H](O)[C@H](O)[C@@](N)(CO)C(=O)O,-3.38% and -2.5%,–
COc1ccc2c3c1O[C@H]1[C@H](O)CC[C@H]4[C@@H](C2)N(C)CC[C@@]341,-0.489%,–
CC(Cc1ccccc1)NCCn1cnc2c1c(=O)n(C)c(=O)n2C (stereo not drawn),-2.49%,–
O=C1OC(c2ccc(O)c(S(=O)(=O)O)c2)(c2ccc(O)c(S(=O)(=O)O)c2)c2c(Br)c(Br)c(Br)c(Br)c21,21%,–
